# CD11b adhes inh: inhibitors of CD11b/CD18 adhesion to fibrinogen, primary screen, K562 cells, luminescence; inhibition, % at 10 µM; 93,000 tested, 0.54% active; Integrin beta-2 (Homo sapiens) + Integrin alpha-M (Homo sapiens), P05107+P11215; AID 1497, 2009; ATPlite luminescence; Mn2+ added to activate the integrin;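 active = primary inhibition of 50% or more at 10 µM, then 40% or more on retest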
# S1P2 blocker: human S1P2 receptor antagonists, primary screen, cell-based. cell-based S1P2 antagonist assay, inhibition at 5 uM. inhibition, % at 5 µM. 97,000 tested, 0.21% active. AID 736, 2007; in the data active = inhibition above about 45%;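 also: CRE beta-lactamase reporter cells expressing human S1P2 stimulated with S1P; 0% = agonist at EC80 alone and 100% = agonist plus reference antagonist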
# CD11b adhes enh: enhancers of CD11b/CD18 adhesion to fibrinogen, primary screen, K562 cells, luminescence. activation, % at 10 µM. 93,000 tested, 0.07% active. Integrin beta-2 (Homo sapiens) + Integrin alpha-M (Homo sapiens), P05107+P11215. ATPlite luminescence;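 active = 10 µM primary screen giving 50% or more activity, confirmed by 40% or more on retest at that dose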
# GALR2 blocker: GALR2 antagonists in receptor-expressing cells, primary screen; AID 828, 2007; antagonist mode; 140,000 tested, 0.39% active; inhibition, % at 4 µM; Galanin receptor type 2 (Homo sapiens), O43603; in the data active = inhibition above about 27%;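 also: cells stimulated with galanin 1-16 at roughly its EC80; 0% = agonist challenge control and 100% = basal control without agonist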
# Target sequence (O43603 whole entry, looked up): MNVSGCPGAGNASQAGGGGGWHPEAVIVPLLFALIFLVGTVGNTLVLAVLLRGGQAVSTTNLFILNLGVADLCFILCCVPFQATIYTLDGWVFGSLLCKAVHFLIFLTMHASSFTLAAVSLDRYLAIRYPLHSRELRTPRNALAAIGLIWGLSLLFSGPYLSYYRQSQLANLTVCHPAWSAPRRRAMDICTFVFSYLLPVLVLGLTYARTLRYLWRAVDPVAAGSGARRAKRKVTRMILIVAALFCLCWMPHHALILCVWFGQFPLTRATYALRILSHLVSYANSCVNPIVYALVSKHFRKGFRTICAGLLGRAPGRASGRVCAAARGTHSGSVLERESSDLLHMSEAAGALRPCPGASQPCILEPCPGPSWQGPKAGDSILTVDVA
# S1P2 agonist: S1P2 receptor agonists, primary screen, cell-based | 97,000 tested, 0.46% active | S1P2-expressing cell line, agonist reporter read-out | activation, % at 4.5 µM | AID 729, 2007 | Sphingosine 1-phosphate receptor 2 (Homo sapiens), O95136; in the data active = activation above about 16%;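 also: 0% = vehicle low control and 100% = maximal reference agonist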
# GALR2 ag: GALR2 receptor agonists, primary screen, cell-based; Galanin receptor type 2 (Homo sapiens), O43603; AID 803, 2007; GALR2-expressing cells, agonist activation read-out; activation, % (concentration not given with the values); 140,000 tested, 0.48% active; in the data active = activation above about 5%, passing the limit was not always enough;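 also: 0% = vehicle buffer wells and 100% = reference agonist at full effect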
# Starred values were filed as active, the others as inactive; . = not tested or not shown. Most compounds without a hit are left out; they make up all but 1.4% or so of the library.
SMILES,CD11b adhes inh,S1P2 blocker,CD11b adhes enh,GALR2 blocker,S1P2 agonist,GALR2 ag
CC1(C)Cc2c(sc(NC(=O)c3ccco3)c2C#N)CO1,-1.5,3.0,-0.1,0.0,-5.6,-0.4
Cn1c(-c2cc3ccc(OC(=O)C(C)(C)C)cc3oc2=O)nc2ccccc21,.,1.8,.,21.5,34.3*,45.5*
CCCCc1ccc(S(=O)(=O)NCCc2ccncc2)cc1,64.8*,-1.6,-8.3,2.5,-2.5,-2.3
O=C(Oc1ccccc1)N1CCN(c2ccc(F)cc2)CC1,6.3,3.6,-4.0,3.4,-4.2,-1.3
Cc1noc(C)c1COC(=O)[C@H](C)NS(=O)(=O)c1ccc(Cl)c(Cl)c1,4.8,-13.6,-1.7,-7.6,-3.2,14.2*
COc1cc(NC(=O)C2CCCCC2)c(OC)cc1NC(=O)c1ccco1,2.2,23.0,-0.7,9.1,-7.0,-2.0
N#Cc1c(C(F)(F)F)cc(-c2cccc(Cl)c2)[nH]c1=O,105.6*,20.1,-11.9,-2.0,1.6,-0.6
Cc1cc(NC(=O)c2cc(-c3cccc(Cl)c3)on2)no1,10.5,-1.0,12.1,4.5,-9.3,-2.2
O=[N+]([O-])c1ccc(N2CCOCC2)nc1,0.0,-2.6,-3.8,-3.9,-2.7,-1.4
COc1cccc(C2CN(c3ccc(F)cc3F)N=C2c2cccs2)c1OC (stereo not drawn),.,-50.3,.,-10.3,44.1*,40.6*
CN(C)c1ccc(NC(=O)c2cccc(N3C(=O)C4C5C=CC(C5)C4C3=O)c2)cc1 (stereo not drawn),.,-2.2,.,46.9*,-4.0,-3.4
COCCCn1c(=NC(=O)c2ccncc2)c(C#N)cc2c(=O)n3cccc(C)c3nc21,-23.5,.,16.2,-12.6,.,5.6*
Nc1nnc(SCC(=O)c2ccccc2)s1,-9.3,-11.4,1.2,-0.1,-5.0,-1.8
O=C(CSc1nnc(Cn2nnc3ccccc32)o1)N(Cc1ccc(F)cc1)c1ccccc1,102.1*,30.1,-11.1,11.3,-7.4,0.3
COc1cc2c(cc1OC)C(c1cc3ccccc3oc1=O)=NC(C)(C)C2,.,-58.4,.,13.4,32.8*,-0.1
Cc1ccc2nc3c(cc(C(=O)NCc4cccnc4)c(=N)n3C(C)C)c(=O)n2c1,-16.3,.,-3.5,.,.,.
CC(=O)c1c(C)[nH]c(C(=O)N2c3ccccc3CC2C)c1C (stereo not drawn),-6.1,13.0,-0.9,-1.2,-5.0,-0.6
CC1(C(=O)N(Cc2ccccc2)Cc2ccccc2)CC1(Br)Br (stereo not drawn),39.5,.,12.8,-30.2,.,0.0
COC(=O)[C@@H]1C[C@]2(OC(=O)c3ccccc3)C=CC(=O)C[C@@H]2N1C(=O)OCc1ccccc1,.,.,.,28.0*,.,-1.0
COc1ccc(C(=O)c2sc3nc(-c4ccccc4)ccc3c2N)cc1OC,3.7,57.0*,54.3,20.2,-13.6,0.2
Cc1ccc(-n2nc3c(c2NC(=O)c2c(-c4ccccc4Cl)noc2C)CSC3)cc1,0.7,3.5,72.4*,-8.2,-8.5,0.0
COc1ccc(-c2ccc3c(N)c(C(=O)c4ccc(OC)c(OC)c4)sc3n2)cc1,13.0,30.7,19.2,9.9,-4.2,-1.8
CC1=CC(C)(C)N(S(=O)(=O)c2ccc(C)cc2)c2cc(C)ccc21,79.0*,-8.5,-4.8,16.4,3.9,-0.6
Oc1ccc(Cl)cc1-c1cc(C(F)(F)C(F)F)nc(-c2ccccc2)n1,59.1*,-6.5,-7.3,3.6,-3.1,-1.1
COc1cc(CN(C)CC(=O)c2[nH]c(C)c(C(C)=O)c2C)ccc1OC(F)F,74.1*,18.7,-7.3,15.6,-5.2,-2.5
SMILES,CD11b adhes inh,S1P2 blocker,CD11b adhes enh,GALR2 blocker,S1P2 agonist,GALR2 ag
CCn1c2ccccc2c2cc(NC(=O)CSc3nnc(-c4ccc(OC)cc4)n3N)ccc21,.,30.3,.,9.1,-11.4,5.2*
O=c1oc2ccccc2cc1-c1ccc(O)cc1O,.,.,.,5.5,.,-0.9
Cc1ccc(C(=O)N/N=C(/CC(=O)c2cccs2)C(F)(F)F)cc1,97.6*,.,-9.3,5.5,.,-1.5
Cc1cc(NO)nc(-c2ccc(Br)cc2)n1,0.8,.,-6.2,23.8,.,-1.8
O=C(c1cccc(S(=O)(=O)N2CCCC2)c1)N1CCN(c2ccccc2F)CC1,-4.7,-4.0,-0.5,2.4,-1.9,-2.6
O=C(NCc1ccccc1)c1sc(=S)n2c1[nH]c(=O)c1ccccc12,102.9*,5.0,-7.0,7.3,-5.4,-1.5
COc1ccc(-c2cc(-c3ccccc3)c(C#N)c(S(C)(=O)=O)n2)cc1,-9.2,10.2,-8.6,-1.1,5.8,-2.0
CN(C)C=Nc1nonc1N,-4.3,5.0,-3.4,-14.2,-10.6,0.1
CCN(C(=O)c1ccc(C(C)(C)C)cc1)c1nnc(Cn2nnc3ccccc32)s1,99.2*,86.6*,-10.9,16.7,-10.4,-1.9
O=C(N/N=C/c1ccc(-c2ccccc2[N+](=O)[O-])o1)c1cncc(Br)c1,-2.1,.,9.4,20.1,.,-1.1
[O-][N+]1=c2ccc(Nc3ccccc3)cc2=NC12CCCCC2,3.2,47.7*,0.9,11.9,-10.7,-2.8
COc1ccc(NC(=O)CSc2nnc(-c3ccccc3)n2N)cc1,.,-3.3,.,3.2,-1.4,-1.5
CCn1nnc(NC(=O)c2cccnc2Cl)n1,-16.3,-30.5,2.2,-9.5,-2.6,-1.1
Cc1ccc(NC(=O)c2cccc(N3C(=O)CCC3=O)c2)nc1,4.6,0.5,0.7,6.7,-6.8,-2.2
O=C(CSc1ccc(Cl)cc1)Nc1cccc(-c2nc3ccccc3[nH]2)c1,8.5,.,34.2,1.3,.,6.2*
CCOC(=O)c1c(C)[nH]c(C(=O)/C(C#N)=C/c2ccc(OC(F)F)c(OC)c2)c1C,.,.,.,1.0,.,-1.3
COc1cccc(-c2cc(C(=O)Nc3cc(C)on3)no2)c1,-8.6,8.0,2.5,-6.4,-4.8,6.2*
CCOC(=O)N1CCN(C(=O)c2cnc(Nc3ccccc3OC)c3ccccc23)CC1,-3.9,.,-4.1,11.7,.,7.0*
C=CCn1c(C)cc(C(=O)COC(=O)[C@@H](NC(=O)c2ccccc2Cl)C(C)C)c1C,79.0*,.,-8.9,3.0,.,-0.9
Cc1ccc(N/N=C(\C#N)C(N)=S)c(C)c1,.,.,.,-9.1,.,-1.9
O=C(CSc1ccccc1)Nc1ccc(-c2nc3ccccc3[nH]2)cc1,0.3,.,5.7,-5.2,.,-0.8
CCOC(=O)N1CCN(c2ccc(O)cc2)CC1,54.4*,-2.7,-3.2,2.6,-4.1,-1.0
CC(=O)c1ccc(OCCCC(=O)n2nnc3ccccc32)cc1,3.3,13.7,-4.7,3.0,-0.9,-3.2
CCOC(=O)c1c(NC(=S)NC(=O)c2cnn(CC)c2)sc2c1CCC(C)C2 (stereo not drawn),4.7,12.1,157.2*,2.5,-9.3,0.2
CCCCn1c(=NC(=O)c2cccnc2)c(C#N)cc2c(=O)n3cccc(C)c3nc21,-10.5,-27.4,-1.9,-18.3,2.3,3.5
CC1=CC2=NC(=O)/C(=C\c3cc(C)n(-c4ccccc4F)c3C)C(=N)N2O1,.,.,.,6.6,.,5.4*
